From PubChem BioAssay
esBAF inh: blocks esBAF chromatin remodeling in mouse ES cells; 350,000 compounds, 2% hits; AID 602393; reporter increase, % at 12.5 µM; Bmi1-luciferase knock-in reporter, 24 h; 100% = twice the neutral-well signal; in the data active = activation above about 40%;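 note: a rise in the Bmi1 reporter signal indicates esBAF inhibition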
DAX1 inh: inhibitors of DAX1 repression of SF-1 activated StAR promoter; 370,000 compounds, 1.1% hits; inhibition, % at 6.8 µM; HEK293T StAR-luciferase reporter, SF-1/DAX-1 repression relief;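 active = inhibition above the mean over all tested compounds plus 3 SD, cut at about 3.6% in these data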;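 note: higher inhibition means more luminescence from relief of DAX-1 repression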
ssDAF12 agonist: activates DAF-12 receptor from parasite S. stercoralis. 370,000 compounds, 1% hits. activation, % at 6.8 µM. HEK293 ssDAF-12/GRIP1 lit1-tk-luc reporter, luminescence; % of 3 µM dafachronic acid response;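 active = activation above the mean over all tested compounds plus 3 SD, cut at about 0.9% in these data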
Wnt act: activators of Wnt/beta-catenin signaling; Wnt/beta-catenin reporter cell assay, activator, plate reader; activation, % at 9.35 µM; 300,000 compounds, 1.2% hits; in the data active = activation above about 30%, passing the limit was not always enough
hcDAF-12 act: activates DAF-12 receptor from parasite H. contortus; 370,000 compounds, 1.4% hits; AID 652067; activation, % at 6.8 µM; HEK293 hcDAF-12 lit1-tk-luc reporter, luminescence; 0% DMSO, 100% Δ7-dafachronic acid;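 active = activation above the mean of all tested compounds plus 3 SD, cut at about 5.5% in these data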
hgDAF12 agonist: hgDAF-12 agonism, primary luciferase screen. HEK293 GAL4-hgDAF12 UAS-luciferase reporter, agonist luminescence; normalized to butyrate control. activation, % at 6.8 µM. 370,000 compounds, 1.8% hits. AID 687014;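 active = activation above a cutoff set at the mean of all screened compounds plus 3 SD, cut at about 10% in these data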
LXR ag: activates human LXR-beta, counter-screen for hcDAF-12 agonists | shares compounds with hcDAF-12 act | HEK293 Gal4-LXR tk-luc reporter, luminescence, 24 h; normalized: DMSO 0%, positive control 100% | activation, % at 6.8 µM | 3,400 tested, under 10 active | AID 743027;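 active = mean percent activation of the reporter above a cutoff set as the average over tested compounds plus their standard deviation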
Target sequence (P55055 whole entry, looked up, the tested form may be a part): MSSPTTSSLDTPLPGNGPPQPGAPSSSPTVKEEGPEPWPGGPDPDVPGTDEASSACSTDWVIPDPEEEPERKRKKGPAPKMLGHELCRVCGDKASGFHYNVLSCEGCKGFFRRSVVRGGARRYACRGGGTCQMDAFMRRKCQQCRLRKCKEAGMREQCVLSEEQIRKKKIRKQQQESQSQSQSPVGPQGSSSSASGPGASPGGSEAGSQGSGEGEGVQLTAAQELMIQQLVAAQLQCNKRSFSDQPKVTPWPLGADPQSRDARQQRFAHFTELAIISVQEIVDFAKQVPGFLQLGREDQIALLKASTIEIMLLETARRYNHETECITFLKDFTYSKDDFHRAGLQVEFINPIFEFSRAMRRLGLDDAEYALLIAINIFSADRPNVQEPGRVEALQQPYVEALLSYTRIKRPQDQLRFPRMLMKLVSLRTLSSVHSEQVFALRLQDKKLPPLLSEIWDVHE
hcDAF12 conf: confirmation of H. contortus DAF-12 agonists; shares compounds with hcDAF-12 act; HEK293 hcDAF-12 lit1-tk-luc reporter, luminescence; % of Δ7-dafachronic acid response; activation, % at 6.8 µM; 3,400 compounds, 61% hits; AID 743032;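 active = mean activation across triplicate tests above the threshold derived from the earlier primary screen, cut at about 5.5% in these data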
hgDAF12 ag: confirmation of H. glycines DAF-12 agonists. 3,300 compounds, 80% hits. shares compounds with hgDAF12 agonist. HEK293 GAL4-hgDAF12 luciferase reporter, agonist mode; percent of butyrate response. activation, % at 6.8 µM. AID 743050;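 active = mean activation over triplicate wells above the hit cutoff derived from the earlier primary screen, cut at about 11% in these data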
LXRb DAF12 ctr: counter-screen for DAF-12 agonists: agonists of human LXR-beta. shares compounds with hgDAF12 agonist. HEK293 Gal4-LXR luciferase reporter, 24 h. activation, % at 6.8 µM. 3,300 tested, under 10 active;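 active = mean activation of the triplicate above a set limit carried over from the primary screen, none filed active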
Numbers stand for hits. Only some compounds are listed: those with a hit (about 4.2% of all), similar ones and a draw of the others.

O=C(Nc1ccc2c(c1)CCC2)c1ccc(Cl)nc1 was read as esBAF inh 82, DAX1 inh 3.8, ssDAF12 agonist 1.2, Wnt act inactive, hcDAF-12 act 7.7, hgDAF12 agonist 19, LXR ag inactive, hcDAF12 conf 9.3, hgDAF12 ag 21 and LXRb DAF12 ctr inactive.
Screening O=[N+]([O-])c1ccc2nc(-c3ccc(Cl)cc3)[nH]c2c1 returned DAX1 inh 4.1, ssDAF12 agonist 1.2, Wnt act inactive, hcDAF-12 act 9.9, hgDAF12 agonist 22, LXR ag inactive, hcDAF12 conf 5.9, hgDAF12 ag 20 and LXRb DAF12 ctr inactive.
For O=C(Nc1ccc2ccccc2c1)c1ccccc1F the results were esBAF inh inactive, DAX1 inh inactive, ssDAF12 agonist 1.6, Wnt act inactive, hcDAF-12 act 14, hgDAF12 agonist 19, LXR ag inactive, hcDAF12 conf 9.3, hgDAF12 ag 23 and LXRb DAF12 ctr inactive.
Cc1ccc(NC(=O)c2cc3nc(C)cc(C)n3n2)cc1 was read as esBAF inh inactive, DAX1 inh 4.3, ssDAF12 agonist inactive, hcDAF-12 act 8.5, hgDAF12 agonist 16, LXR ag inactive, hcDAF12 conf inactive, hgDAF12 ag 17 and LXRb DAF12 ctr inactive.
For CN(C)C(=O)[C@@H]1[C@@H](CO)[C@@H]2Cn3c(ccc(C4=CCCCC4)c3=O)[C@@H]2N1C(=O)c1ccccc1F the results were esBAF inh inactive.
Screening CCCC#Cc1cnc2c(c1)C(=O)N([C@@H](C)CO)C[C@H](C)[C@H](CN(C)C(=O)CN1CCOCC1)O2 returned esBAF inh inactive.
Cc1cccc(-n2ncc3c(N4CCC(C)CC4)ncnc32)c1 was read as esBAF inh inactive, DAX1 inh 7.6, ssDAF12 agonist inactive, Wnt act 38, hcDAF-12 act 6.6, hgDAF12 agonist 24, LXR ag inactive, hcDAF12 conf 6.2, hgDAF12 ag 13 and LXRb DAF12 ctr inactive.
`Cc1ccc2nc(-c3ccc(NC(=S)NCC(C)(C)CN(C)C)cc3)sc2c1` gave esBAF inh inactive, DAX1 inh 4.0, ssDAF12 agonist inactive, Wnt act 56, hcDAF-12 act 7.8, hgDAF12 agonist 18, LXR ag inactive, hcDAF12 conf inactive, hgDAF12 ag 13 and LXRb DAF12 ctr inactive.
For Cc1ccc(-c2csc(-c3c[nH]c4ccccc34)n2)c(C)c1 the results were esBAF inh inactive, DAX1 inh inactive, ssDAF12 agonist inactive, Wnt act inactive, hcDAF-12 act inactive and hgDAF12 agonist inactive.
Cc1nn(-c2ccccc2)c(Cl)c1/C=N/NC(=O)c1cccnc1 was read as DAX1 inh inactive, ssDAF12 agonist inactive, hcDAF-12 act inactive and hgDAF12 agonist inactive.
C[C@@H]1CN([C@H](C)CO)C(=O)c2cc(-c3cccc(C#N)c3)cnc2O[C@H]1CN(C)C(=O)C1CC1 was read as esBAF inh inactive.
For CC(=NC1CCCCC1)C1=C(O)c2ccccc2C1=O the results were esBAF inh inactive, DAX1 inh 4.2, ssDAF12 agonist inactive, Wnt act inconclusive, hcDAF-12 act 8.1, hgDAF12 agonist 16, LXR ag inactive, hcDAF12 conf 5.8, hgDAF12 ag 15 and LXRb DAF12 ctr inactive.
COc1ccc(CC(=O)Nc2sc3c(c2C(N)=O)CCCC3)cc1 was read as esBAF inh inactive, DAX1 inh inactive, ssDAF12 agonist inactive, Wnt act inactive, hcDAF-12 act inactive and hgDAF12 agonist inactive.
